The text below walks through data of PubChem BioAssay (NCATS).

Structures are written as SMILES. Results filed as inconclusive are left out. Entries that show only a call come without a potency. Calls of active or inactive are those of the source. The call rests on the fitted dose curve; in most records, active means well fitted inhibition curve with a large enough effect; inconclusive means small, poorly fitted or top-dose-only effect; inactive means no such curve, though single readings can be large or run the other way.
Potency means the concentration at half of the fitted maximal effect.

The test can be described thus: BET inhibitor-based combinations targeting novel dependencies in MECOM-rearranged (r) AML: MV-4-11 cell line (AID 2202233). Further: nearly all actives have a fitted effect of over 45% in size. Conditions: MV-4-11 AML viability, CellTiter-Glo luminescence, 48 h; series mostly up to 46 µM. An excerpt: Ecotropic viral insertion site 1 (EVI1) is located on chromosome 3q26.2 as part of the MECOM (MDS and EVI1 complex) locus. Under normal hematopoiesis, EVI1 is a regulator of hematopoietic stem cell maintenance and self-renewal and EVI1 levels decrease as the cells differentiate. In approximately 5-10% of de novo acute myeloid leukemia (AML) EVI1 is aberrantly expressed, including Chromosomal inv(3)(q21;q26.2) or t(3;3)(q21;q26.2) alterations (MECOM-r) that account for about 50% of AML with EVI1 overexpression 31. AMLs with high levels of EVI1 have a poor prognosis and an overall survival time averaging between 10-14 months. EVI1 overexpression confers resistance in leukemia cells, highlighting the need to develop new targeted therapies for EVI1 overexpressing AMLs. Here, we performed an unbiased chemical drug screening by evaluating the single agent activity of a collection of 2,480 oncology-focused, approved and investigational drugs (NCATS Mechanism Interrogation Plates, MIPE v5.0) against a panel of seven AML cell lines. These included four MECOM-r cell-lines (AML-191, AML-194, UCSD-AML1 and HNT-34) and three non-MECOM-r AMLs (MV4-11, OCI-AML3 and SET-2). Exploiting the mechanistic redundancy built in the library, we identified target-level sensitivities in MECOM-r AML cells and relative activity as compared to other AML subtypes.
A collection of 2480 mechanistically annotated dugs (MIPE v5.0) was used to screen four 3q26.2 rearranged AML cell lines and three non-3q26.2 rearranged AML cell lines. This library purposely exploits redundancy by including multiple inhibitors of key onco-targets, while simultaneously encompassing mechanistic diversity, targeting more than 800 distinct mechanisms of action. Briefly, cells were seeded in 5 uL of growth media using a Multidrop Combi dispenser into 1536 well white polystyrene tissue culture treated plates (Corning) at a density of 500cells/well. For each cell-line, for each of the 2480 drugs in MIPE v5.0 library, an 11-point dose curve was generated via a 1536 pin-tool. Plates were incubated for 48 hr at standard incubator conditions, covered by a stainless steel gasketed lid to prevent evaporation. Cell viability was determined by luminescence based, Cell Titer Glo assay (Promega). In detail, 3 uL of Cell Titer Glo were added to each well and plates were incubated at room temperature for 15 min with a stainless-steel lid in place. Luminescence readings were taken using a Viewlux (PerkinElmer) with a 2 s exposure time per plate. Compound dose-response curves were normalized to DMSO and empty well controls on each plate. Quantitative drug activity data from dose-response curves was determined utilizing area Under the Curve (AUC) and Z-transformed AUC (Z-AUC, a mean-centering transformation applied to each individual cell-line screened).
Background: In ATP-based viability assays light output follows the ATP content of the culture.
Consider `CCC1(c2ccc(N)cc2)CCC(=O)NC1=O` (stereo not given), for which the Potency result is “inactive”.

`CCNC(=O)C[C@@H]1N=C(c2ccc(Cl)cc2)c2cc(OC)ccc2-n2c(C)nnc21`: the Potency was 0.468 µM (active).

As for `C[C@@]12OC(=O)[C@]1([C@@H](O)[C@@H]1C=CCCC1)NC(=O)[C@@H]2CCCl`, the Potency is 0.0235 µM (active).

As to `C=C1C[C@@H]2[C@H](CC[C@]3(C)C(=O)CC[C@@H]23)[C@@]2(C)C=CC(=O)C=C12`, the Potency was 18.6 µM (active).

`C[C@H]1CCC/C=C/C2C[C@H](O)C[C@H]2[C@H](O)/C=C/C(=O)O1` (stereo not given in full): the Potency is 0.263 µM (active).

As for `C/C1=C/C[C@@H](/C(C)=C/c2csc(C)n2)OC(=O)C[C@H](O)C(C)(C)C(=O)[C@H](C)[C@@H](O)[C@@H](C)CCC1`, the Potency is 0.148 µM (active).

Take `COC12C(COC(N)=O)C3=C(C(=O)C(C)=C(N)C3=O)N1CC1C2N1C` (stereo not given): the Potency entry is “inactive”.

Take `CN(C)[C@@H]1C(=O)C(C(N)=O)=C(O)[C@@]2(O)C(=O)C3=C(O)c4c(O)cccc4[C@@](C)(O)[C@H]3[C@H](O)[C@@H]12`: the Potency result was “inactive”.

On to `Cn1cc(C2=C(c3cn(C4CCN(Cc5ccccn5)CC4)c4ccccc34)C(=O)NC2=O)c2ccccc21`, for which the Potency is 4.68 µM (active).

On to `COc1ccc(C(=O)N2CCCC2=O)cc1`, for which the Potency entry was “inactive”.

In the case of `CC(C)CC(N(C)C)C1(c2ccc(Cl)cc2)CCC1` (stereo not given), the Potency entry is “inactive”.

Consider `C=C(C)[C@H]1Cc2c(ccc3c2O[C@@H]2COc4cc(OC)c(OC)cc4[C@@H]2C3=O)O1`, for which the Potency is 0.417 µM (active).

For `Cc1cccc(C)c1NC(=O)CN1CCCC1=O`, the Potency entry is “inactive”.

As to `NCC1(CC(=O)O)CCCCC1`, the result was inactive.

For the compound `C/C(O)=C(\C#N)C(=O)Nc1cc(Br)ccc1Br`, the Potency result is “inactive”.

With `CN1C(=O)[C@@H](NC(=O)[C@H](CCC(F)(F)F)[C@H](CCC(F)(F)F)C(N)=O)N=C(c2ccccc2)c2ccccc21`, the Potency result is “inactive”.

For `Cc1sc2c(c1C)C(c1ccc(Cl)cc1)=N[C@@H](CC(N)=O)c1nnc(C)n1-2`, the Potency is 0.0833 µM (active).

As to `C/C(=C\c1csc(C)n1)[C@@H]1C[C@@H]2O[C@@H]2CCC[C@H](C)[C@H](O)[C@@H](C)C(=O)C(C)(C)[C@@H](O)CC(=O)O1`, the Potency is 0.0332 µM (active).

Consider `Cc1c(C(=O)Nc2cccc(C(F)(F)F)c2)cc(-c2ccccc2)n1CCCN1CCOCC1`, for which the Potency was 20.9 µM (active).

As to `CC1(C)CC[C@]2(NC(=O)C(C)(F)F)CC[C@]3(C)[C@H](C(=O)C=C4[C@@]5(C)C=C(C#N)C(=O)C(C)(C)[C@@H]5CC[C@]43C)[C@@H]2C1`, the Potency is 1.18 µM (active).

`COC[C@@H](NC(C)=O)C(=O)NCc1ccccc1`: the Potency entry was “inactive”.

Turning to `O=S(=O)(CC1CS1)c1ccc(Oc2ccccc2)cc1` (stereo not given), the Potency is 11.8 µM (active).

Regarding `CC[C@H]1/C=C\C=C/C[C@@H](C)[C@H](O)[C@@](C)(O)C(=O)[C@@H](C)[C@H](O)[C@@H](C)C(=O)[C@@H](C)[C@H](O)[C@@H](C)/C=C\C(=O)O[C@@H]2[C@H](C)[C@H](CC1)O[C@]1(CC[C@H](C)[C@H](C[C@@H](C)O)O1)[C@H]2C`, the Potency was 0.0263 µM (active).

Turning to `C#CCN(C)[C@H](C)Cc1ccccc1`, the Potency result is “inactive”.

In the case of `C[C@]12CC[C@H](O)CC1=CC[C@@H]1[C@@H]2CC[C@]2(C)C(=O)CC[C@@H]12`, the Potency result was “inactive”.

`O=C(O)CNC(=O)c1c(O)c2ccccc2n(Cc2ccccc2)c1=O`: the Potency entry was “inactive”.

On to `C[C@@H]1O[C@@H](O[C@H]2C[C@@H](O)[C@]3(CO)[C@H]4[C@H](O)C[C@]5(C)[C@@H](C6=CC(=O)OC6)CC[C@]5(O)[C@@H]4CC[C@]3(O)C2)[C@H](O)[C@H](O)[C@H]1O`, for which the Potency was 0.118 µM (active).

Take `CN1C(=O)CCS(=O)(=O)C1c1ccc(Cl)cc1` (stereo not given): the Potency result was “inactive”.

Take `CC1(C)CC(O)CC(C)(C)N1O`: the Potency entry was “inactive”.

For the compound `C[C@@H]1C[C@@H]([C@H](O)CC2CC(=O)NC(=O)C2)C(=O)[C@@H](C)C1`, the Potency was 0.525 µM (active).

As to `COC[C@H]1OC(=O)c2coc3c2[C@@]1(C)C1=C(C3=O)[C@@H]2CC[C@H](O)[C@@]2(C)C[C@H]1OC(C)=O`, the Potency is 5.9 µM (active).

For the compound `CC(=O)OC[C@H]1O[C@@H]([S-])[C@H](OC(C)=O)[C@@H](OC(C)=O)[C@@H]1OC(C)=O.CC[PH+](CC)CC.[Au]`, the Potency was 0.235 µM (active).

As to `O=c1[nH]c2ccc(Cl)cc2c(N[C@@H]2CN3CCC2CC3)c1-c1nc2ccccc2[nH]1`, the Potency was 0.0742 µM (active).

Regarding `CC(C)(O)/C=C\C(=O)[C@](C)(O)[C@H]1[C@H](O)C[C@]2(C)[C@@H]3CC=C4[C@@H](C=C(O)C(=O)C4(C)C)[C@]3(C)C(=O)C[C@@]12C`, the Potency is 0.148 µM (active).

For the compound `CCOc1ccccc1-n1c(C(C)N2CCN(C(=O)COc3ccc(Cl)cc3)CC2)nc2ccccc2c1=O` (stereo not given), the Potency was 3.32 µM (active).

Regarding `N#CC(O[C@@H]1O[C@H](CO[C@@H]2O[C@H](CO)[C@@H](O)[C@H](O)[C@H]2O)[C@@H](O)[C@H](O)[C@H]1O)c1ccccc1` (stereo not given in full), the Potency entry was “inactive”.

For the compound `NN=C(N)N`, the Potency result is “inactive”.

With `CCN(CC)C(=O)c1ccc(C2=CC3(CCNCC3)Oc3cccc(O)c32)cc1`, the Potency entry was “inactive”.

In the case of `O=C1C=CC[C@@H]2[C@H]3CCCN4CCC[C@@H](CN12)[C@@H]34`, the Potency entry is “inactive”.

In the case of `CN1C(=O)COc2c(C(=O)NC3CN4CCC3CC4)cc(Cl)cc21` (stereo not given), the Potency entry is “inactive”.
